Experimental data taken from PubChem BioAssay (NCATS).
Results filed as inconclusive are left out. Values without a mark were called inactive. The source made the active and inactive calls. The call rests on the fitted dose curve; in most records, active means well fitted cell-killing curve with a large enough effect; inconclusive means small, poorly fitted or top-dose-only effect, or effect the other way; inactive means no such curve, though single readings can be large or run the other way.

Key:
[1] = Viability qHTS for spleen associated tyrosine kinase inhibitor (SYKi) naive MV4-11 cells (AID 1963823); further: nearly all actives have a fitted effect of over 40% in size
How it was run: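 SYK inhibitor-naive MV4-11 cells, 500 per well, exposed to compounds for 72 hr at 37 C, 5% CO2. Viability read as CellTiter-Glo luminescence after 10 min at room temperature.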

[2] = Viability qHTS for spleen associated tyrosine kinase inhibitor (SYKi) drug resistant MV4-11 cells (AID 1963824); further: nearly all actives have a fitted effect of over 35% in size
How it was run: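 CellTiter-Glo luminescence, read 10 min after reagent addition, reports viability after a 72 hr compound exposure. Cells are an MV4-11 line made resistant to SYK inhibition, seeded at 500 per well onto compound-containing plates.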
Potency means the concentration at half of the fitted maximal effect.

Row | SMILES | Potency [1] | Potency [2] | viability (% of control) [1] | viability, % of control [2]
1 | CO[C@@H]1[C@@H](O)[C@@H](O[C@H]2CC[C@]3(C=O)C4CC[C@]5(C)[C@@H](C6=CC(=O)OC6)CC[C@]5(O)[C@@H]4CC[C@H]3C2)O[C@@H](C)[C@H]1O[C@@H]1O[C@H](CO[C@@H]2O[C@H](CO)[C@@H](O)[C@H](O)[C@H]2O)[C@@H](O)[C@H](O)[C@H]1O (some centres not stated) | 3.9 µM (active) | 1.38 µM (active) | – | –
2 | COC(=O)C1(C)CCC(O)C2(C)c3c(O)cc(C(C)C)cc3C(O)C(OC(C)=O)C12 (configuration not stated) | inactive | inactive | – | –
3 | COC1C(O)C(C)OC(OC2C(CO)O[C@@H](O[C@@H]3CC4CCC5C(CC[C@]6(C)[C@@H](C7=CC(=O)OC7)CC[C@]56O)[C@@]4(C)[C@H](OC(C)=O)C3)C(O)C2O)C1O (some centres not stated) | 2.43 µM (active) | 1.09 µM (active) | – | –
4 | Oc1ccc2c3c1O[C@H]1[C@H](N(CCCl)CCCl)CC[C@@]4(O)[C@@H](C2)N(CC2CC2)CC[C@]314 | – | – | 89.3% [at 9.25 µM] | 83.4% [at 9.25 µM]
5 | CC1=CC(=O)[C@@H](O)[C@]2(C)C3[C@@H](O)[C@@H]4OC(=O)[C@@H]([C@H]4C)[C@]3(C)C(=O)C[C@@H]12 (some centres not stated) | 0.904 µM (active) | 1.01 µM (active) | – | –
6 | CC(=O)O[C@H]1C[C@@H](C)O[C@H]2O[C@@H]3CC4CC[C@@H]5C(CC[C@]6(C)[C@@H](C7=CC(=O)OC7)CC[C@]56O)[C@@]4(C=O)C[C@H]3O[C@]21O (some centres not stated) | 0.0432 µM (active) | 0.0485 µM (active) | – | –
7 | CC(=O)OC[C@]12C[C@H](OC(=O)CC(C)C)C(C)=C[C@H]1O[C@@H]1[C@H](O)C[C@@]2(C)[C@]12CO2 | 0.252 µM (active) | 0.282 µM (active) | – | –
8 | O=C(OC[C@H]1O[C@@H](Oc2ccc(O)cc2CO)[C@H](O)[C@@H](O)[C@@H]1O)c1ccccc1 | inactive | inactive | – | –
9 | C1=C2CCCN[C@H]2[C@@H]2C[C@H]1[C@H]1CCCCN1C2 | inactive | inactive | – | –
10 | NNc1ccccc1 | inactive | inactive | – | –
11 | CC[C@@H]1C[C@H]2CC[C@H](O2)[C@H](C)C(=O)O[C@@H](C)C[C@@H]2CC[C@@H](O2)[C@@H](C)C(=O)O[C@H](C)C[C@H]2CC[C@H](O2)[C@H](C)C(=O)O[C@@H](C)C[C@@H]2CC[C@@H](O2)[C@@H](C)C(=O)O1 | 0.0343 µM (active) | 0.0385 µM (active) | – | –
12 | COC(=O)[C@@]1(C)C(=O)C=C[C@]2(C)c3c(O)cc(C(C)C)cc3[C@H](O)[C@@H](OC(C)=O)C12 (some centres not stated) | 11.2 µM (active) | 8.93 µM (active) | – | –
13 | CC(C)[C@H]1OC(=O)[C@H](Cc2ccccc2)N(C)C(=O)[C@@H](C(C)C)OC(=O)[C@H](Cc2ccccc2)N(C)C(=O)[C@@H](C(C)C)OC(=O)[C@H](Cc2ccccc2)N(C)C1=O | 3.85 µM (active) | 5.44 µM (active) | – | –
14 | Cc1ccccc1C1=CCN(C)CC1 | inactive | inactive | – | –
15 | C=C1[C@@]23C(=O)O[C@H](C)[C@]24O[C@@]2(C(=C)[C@]5(C=CC(=O)OC5(C)C)CC[C@]32C)[C@H](O)[C@@]1(C)OC4=O | inactive | inactive | – | –
16 | CC1=CC2/C=C(\C)CCC(O)C(O)/C=C/C(=O)OC23C(=O)NC(CC(C)C)C3C1C (configuration not stated) | 7.96 µM (active) | 7.96 µM (active) | – | –
17 | CC(=O)OC[C@]12[C@H](OC(C)=O)C(=O)[C@@H]3[C@@H](O)[C@@]14O[C@@]3(C)COC(=O)c1cccnc1[C@@H](C)[C@H](C)C(=O)O[C@@H]([C@H](OC(C)=O)[C@@H]2OC(C)=O)[C@]4(C)O | 5.44 µM (active) | 5.44 µM (active) | – | –
18 | COc1ccc(CN(C(=O)[C@@H](N)Cc2c(C)cc(C(N)=O)cc2C)[C@@H](C)c2ncc(-c3ccccc3)[nH]2)cc1C(=O)O | inactive | inactive | – | –
19 | C[C@@H]1O[C@@H](O[C@H]2CC[C@@]3(C)C(CC[C@@H]4C3CC[C@]3(C)[C@@H](C5=CC(=O)OC5)CC[C@]43O)C2)[C@H](O[C@@H]2O[C@H](CO)[C@@H](O)[C@H](O)[C@H]2O)[C@H](O)[C@H]1O (some centres not stated) | 0.343 µM (active) | 0.172 µM (active) | – | –
20 | C[C@@H]1O[C@@H](OC2CCC3(C=O)C(CCC4C3CCC3(C)C(C5=CC(=O)OC5)C(O)CC43O)C2)[C@H](O)[C@H](O)[C@H]1O[C@@H]1O[C@H](CO)[C@@H](O)[C@H](O)[C@H]1O (some centres not stated) | 2.17 µM (active) | 1.72 µM (active) | – | –
21 | C[N@@+]1(CC2CC2)CC[C@]23c4c5ccc(O)c4O[C@H]2C(=O)CC[C@@]3(O)[C@H]1C5 | inactive | inactive | – | –
